Unmarked numbers belong to inactive results. Calls of active or inactive are those of the source. The call rests on the fitted dose curve; in most records, active means well fitted inhibition curve with a large enough effect in the repeat runs (not every such curve was filed as active); inconclusive means weak or mixed curves; inactive means flat fitted curve, though single readings scatter.
On the % scale 0 is the no-effect control and ±100 the full control effect.

Chain of Thyrotropin-releasing hormone receptor (Homo sapiens) (P34981 whole entry, looked up): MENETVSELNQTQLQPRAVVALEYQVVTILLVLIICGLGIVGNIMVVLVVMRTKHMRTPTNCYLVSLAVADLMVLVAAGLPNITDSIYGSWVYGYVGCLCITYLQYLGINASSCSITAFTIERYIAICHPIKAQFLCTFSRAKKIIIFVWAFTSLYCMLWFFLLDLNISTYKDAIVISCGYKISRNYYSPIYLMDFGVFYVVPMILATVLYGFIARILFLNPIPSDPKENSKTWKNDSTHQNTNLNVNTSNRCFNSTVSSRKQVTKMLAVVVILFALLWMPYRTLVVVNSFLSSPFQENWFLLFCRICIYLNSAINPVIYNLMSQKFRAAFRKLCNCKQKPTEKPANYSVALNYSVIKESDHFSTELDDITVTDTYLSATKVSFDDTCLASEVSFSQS

This assay has as its target Thyrotropin-releasing hormone receptor (Homo sapiens) (UniProt P34981). The experiment in a line: qHTS assay to identify small molecule antagonists of the thyrotropin-releasing hormone receptor (TRHR) signaling pathway (AID 1346877). To be noted: TRHR-HEK293, TRH-induced calcium fluorescence, antagonist mode; series mostly up to 51.3 µM; activity, negative = inhibition: at the top concentration. The source says:
National Center for Advancing Translational Sciences [NCATS]
NIH Chemical Genomics Center [NCGC]
U.S. Environmental Protection Agency [EPA]
National Institutes of Environmental Health Sciences [NIEHS]
National Toxicology Program [NTP]
U.S. Food and Drug Administration [FDA]
Thyrotropin-releasing hormone (TRH) receptor (TRHR) is a G-protein-coupled receptor which binds the tripeptide thyrotropin releasing hormone. TRHR is found in the brain and, when bound by TRH, acts (through phospholipase C) to increase intracellular inositol trisphosphate. It plays a crucial role in the anterior pituitary where it controls the synthesis and secretion of thyroid stimulating hormone and prolactin. The TRHR-Hek293 assay is a cell-based assay, and it has the potential to screen G protein-coupled receptors. A compound/drug can either activate (agonist) or suppress (antagonist) GPCRs that can be monitored by levels of intracellular calcium. In this assay, the Tox21 10K compound library was screened to identify potential TRHR antagonists.
Tox21 Assay Protocol Summary:
The TRHR-Hek293 cells were dispensed at 1500cells/4uL/well in 1536-well black-clear bottom plates using a Multidrop dispenser. After the assay plates were incubated at a 37 C/5% CO2 incubator for 18 hours, 4 uL of Dye-Loading Solution was added to each well. The plates were incubated at 37 C for 2 hours. For agonist mode, 23 nL of compounds dissolved in DMSO, positive controls or DMSO only was transferred to the assay plate by a pin tool. The fluorescence intensity in the plates was measured using FDSS 7000EX kinetic plate reader for 3 min at 1 sec intervals. For antagonist mode, 23 nL of compounds dissolved in DMSO, positive controls or DMSO only was transferred to the assay plate by a pin tool. After 5 min incubation at room temperature, 1 uL of TRH was added on the top of the cell/compound mixtures to achieve a final agonist concentration of 1 nM. The fluorescence intensity in the plates was measured using FDSS 7000EX kinetic plate reader for 3 min at 1 sec intervals. Each test compound was measured at 15 concentrations and in triplicates.
On the technique in general: qHTS replaces the single test concentration by a dilution series.
For `CCOP(=S)(OCC)Oc1cnc2ccccc2n1`, the result was inactive.

On to `CCN(CC)CCO`, for which the result was inactive.

In the case of `Cn1cc(-c2ccccc2)c(=O)c(-c2cccc(C(F)(F)F)c2)c1`, the outcome was inactive.

Consider `Cc1ccccc1O`, for which the result was inactive.

Regarding `O=c1[nH]c(=O)[nH]c(=O)[nH]1`, the outcome was inactive.

`O=C(NC(=O)c1c(F)cccc1F)Nc1cc(Cl)c(OC(F)(F)C(F)C(F)(F)F)cc1Cl` (stereo not given): the result was inactive.

As to `Cc1ccc(N)cc1Cl`, the result was inactive.

In the case of `CC(C)(C)OOC(C)(C)C`, the outcome was inactive.

As for `CN(C)N=O`, the result was inactive.

For `Nc1ccc(Cc2ccc(N)cc2)cc1`, the result was inactive.

With `CCOP(=S)(OCC)SCCSCC`, the outcome was inactive.

Turning to `O=[N+]([O-])c1ccc([As](=O)(O)O)cc1`, the outcome was inactive.

`CC(C)C#N`: the result was inactive.

In the case of `CCCCN(CC)C(=O)SCCC`, the outcome was inactive.

For the compound `NCCc1ccc(O)cc1`, the outcome was inactive.

Turning to `CC(C)NC(=O)N1CC(=O)N(c2cc(Cl)cc(Cl)c2)C1=O`, the outcome was inactive.

Take `c1ccc(-c2ccccc2)cc1`: the outcome was inactive.

As for `CC(Br)C(=O)O` (stereo not given), the outcome was inactive.

`CC(Oc1ccc(Cl)cc1Cl)C(=O)O` (stereo not given): the outcome was inactive.

`Oc1ccccc1Cl`: the outcome was inactive.

With `CC(C)(Cl)Cl`, the result was inactive.

With `CCC[CH2][Sn]([Cl])([Cl])[Cl]`, the result was inactive.

On to `C1CN2CCN1CC2`, for which the result was inactive.

With `C=CCO`, the “activity, negative = inhibition” value was 0.464%.

In the case of `Cc1cccc([N+](=O)[O-])c1`, the outcome was inactive.

Turning to `COC(=O)NC(=S)Nc1ccccc1NC(=S)NC(=O)OC`, the result was inactive.

Turning to `CCCC1COC(Cn2cncn2)(c2ccc(Cl)cc2Cl)O1` (stereo not given), the result was inactive.

On to `CC(C)C1(C)N=C(c2nc3ccccc3cc2C(=O)O)NC1=O` (stereo not given), for which the outcome was inactive.

As to `CON(C)C(=O)Nc1ccc(Cl)c(Cl)c1`, the result was inactive.

With `CN(C)[C@@H]1C(=O)C(C(N)=O)=C(O)[C@@]2(O)C(=O)C3=C(O)c4c(O)cccc4[C@@](C)(O)[C@H]3C[C@@H]12`, the result was inactive.

For the compound `c1ccc2c(c1)oc1ccccc12`, the result was inactive.

As to `CC(C)OC(=O)Nc1ccccc1`, the outcome was inactive.

Turning to `BrCCBr`, the result was inactive.

For `Clc1ccc(Cl)cc1`, the result was inactive.

For the compound `c1ccc(OP(Oc2ccccc2)Oc2ccccc2)cc1`, the outcome was inactive.

Consider `CCOP(OCC)OCC`, for which the result was inactive.

`[N-]=[N+]=[N-]`: the outcome was inactive.

Take `CCCCCCCCCl`: the outcome was inactive.

Regarding `O=c1n(Cl)c(=O)n(Cl)c(=O)n1Cl`, the outcome was inactive.

`Clc1cccc(Cl)c1Cl`: the outcome was inactive.

Values taken from PubChem BioAssay (Tox21).
